Compound activity as filed in PubChem BioAssay.
JMJD2A Tudor inh: qHTS Assay for Inhibitors of JMJD2A-Tudor Domain. AlphaScreen JMJD2A-Tudor / H3K4me3 peptide binding. Potency, µM (series often up to 114 µM), actives largely listed as inhibitors. 390,000 compounds, 4.4% hits. AID 504339, 2011; note: nearly all actives have a fitted effect of over 50% in size
12-LOX inh: Primary qHTS assay for inhibitors of human arachidonate 12S-lipoxygenase (ALOX12): Round 2; Polyunsaturated fatty acid lipoxygenase ALOX12 (Homo sapiens), P18054; purified 12hLO, xylenol orange hydroperoxide absorbance; Potency, µM (highest dose often 108 µM), usual class: inhibitors; 580,000 compounds, 1.1% hits
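Purified human 12hLO at 150 nM in 25 mM Hepes, 0.01% Triton X-100, pH 7.0, preincubated 15 min at room temperature with compound. Reaction started with 40 uM arachidonic acid, 30 min at room temperature. Hydroperoxide measured by Fe-xylenol orange, 573/405 nm absorbance ratio.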
Sfp PPTase inh: qHTS Assay for Inhibitors of Bacillus subtilis Sfp phosphopantetheinyl transferase (PPTase). Potency, µM, hits mostly inhibitors. 4'-phosphopantetheinyl transferase ffp (Bacillus subtilis), Q9F4F7. Biochemical Sfp PPTase activity, qHTS. 310,000 compounds, 3.5% hits;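 note: the enzyme is Sfp with the accession as filed and its product quenches rhodamine fluorescence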
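After 15 min at room temperature with compound, 15 nM Sfp received 5 uM rhodamine-CoA plus 12.5 uM BHQ-2-ybbR (50 mM Hepes pH 7.6, 10 mM MgCl2). Rate came from the fluorescence difference over 30 min, ex 525/em 598 nm.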
G9a block: qHTS Assay for Inhibitors of Histone Lysine Methyltransferase G9a; G9a H3K9 monomethylation, AlphaScreen, 2 h; AID 504332, 2011; 350,000 compounds, 8.8% hits; Potency, µM (doses to about 102 µM), actives largely listed as inhibitors; Histone-lysine N-methyltransferase EHMT2 (Homo sapiens), Q96KQ7; note: nearly all actives have a fitted effect of over 75% in size
Target sequence (Q96KQ7 913-1193 limits assumed): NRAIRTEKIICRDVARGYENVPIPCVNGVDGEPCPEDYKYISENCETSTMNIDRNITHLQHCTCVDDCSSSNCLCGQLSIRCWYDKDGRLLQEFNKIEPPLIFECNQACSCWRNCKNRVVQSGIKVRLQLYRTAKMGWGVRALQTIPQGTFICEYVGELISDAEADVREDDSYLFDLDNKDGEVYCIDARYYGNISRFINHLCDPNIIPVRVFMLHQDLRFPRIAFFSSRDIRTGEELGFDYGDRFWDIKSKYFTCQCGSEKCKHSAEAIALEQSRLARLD
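AlphaScreen detection with an anti-monomethyl H3K9 antibody quantified product after a 2 h room-temperature reaction containing 500 nM biotinylated H3K9 peptide, 20 µM SAM and 20 nM enzyme, which had been preincubated 15 min with compound.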
HP1b binding inh: HTS for Inhibitors of HP1-beta Chromodomain Interactions with Methylated Histone Tails; Chromobox protein homolog 1 (Homo sapiens), P83916; AlphaScreen HP1-beta / biotin-H3K9me3 peptide binding; Potency, µM (series often up to 114 µM), actives largely listed as inhibitors; 390,000 compounds, 0.56% hits; AID 540317, 2011; note: nearly all actives have a fitted effect of over 70% in size
Target sequence (P83916 whole entry, looked up): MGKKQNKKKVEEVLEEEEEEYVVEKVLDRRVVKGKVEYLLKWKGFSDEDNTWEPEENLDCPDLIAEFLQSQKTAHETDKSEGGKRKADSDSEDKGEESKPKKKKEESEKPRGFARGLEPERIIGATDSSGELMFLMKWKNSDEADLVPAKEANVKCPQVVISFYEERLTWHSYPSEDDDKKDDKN
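Compound inhibition of the preformed complex between 50 nM HP1-beta and 50 nM biotinylated H3K9me3 peptide was read by AlphaScreen. Buffer was PBS pH 7.4 with 0.01% Tween-20. Incubations ran 30 min at room temperature, with 10 ug/mL donor/acceptor beads.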
BAZ2B inh: qHTS Assay for Inhibitors of BAZ2B; AlphaScreen BAZ2B-H3K14Ac peptide displacement; 360,000 compounds, 4.4% hits; Potency, µM (series often up to 114 µM), most hits filed as inhibitors; AID 504333, 2011; Bromodomain adjacent to zinc finger domain protein 2B (Homo sapiens), Q9UIF8; note: nearly all actives have a fitted effect of over 60% in size
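Multi-concentration screen (max 110 uM) measuring displacement of acetylated histone H3 peptide from BAZ2B by AlphaScreen, using 50 nM protein, 50 nM peptide and 10 ug/mL streptavidin donor plus Ni-chelate acceptor beads.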
Numbers stand for hits; . = inactive; ? = inconclusive; / = no result given; [ ] = dose if it differs, or a comment. Compounds with a hit are over-represented: about 8.7% of the library has one in this group of screens. Calls come from the whole dose curve; as a rule, active = well fitted curve in the direction sought with a large enough effect; inconclusive = small, poorly fitted or top-dose-only effect, or another doubt; inactive = no such curve, though single readings can be large; an effect the other way counts as inactive or inconclusive.

SMILES	JMJD2A Tudor inh	12-LOX inh	Sfp PPTase inh	G9a block	HP1b binding inh	BAZ2B inh
CC(=O)C(C)Oc1ccc2c3c(c(=O)oc2c1)CCCCC3 (stereo unspecified)	.	.	71µM	.[12.7 µM]	.	.
Cc1ccc(NC(=O)C(C)SCc2nc3sc(C)c(C)c3c(=O)[nH]2)nc1 (stereo unspecified)	.	.	/	14.1µM	.	.
FC(F)(F)c1cccc(CN2CCSCC2)c1	22.4µM	?	.	10µM	?	56.2µM
CCCCCCCCNC(=O)c1ccncc1	/	.	/	/	/	/
CN(C)c1ccc(CNc2nc3ccccc3n2C)cc1	/	.	/	/	/	/
COc1cccc(-c2n[nH]c3c2CC(=O)N(CC2CCOCC2)C3)c1OC	/	.	/	/	/	/
O=S1(=O)c2ccccc2N=NN1Cc1ccc(Cl)cc1	79µM	.	50µM	0.63µM	.	?
CCN(CC(=O)NC)S(=O)(=O)N1CCCC(C)C1 (stereo unspecified)	/	.	/	/	/	/
O=C(Nc1ccccc1C(=O)O)C1=NN=CC1	.	.	.	50µM	?	.
O=C(O)c1ccc(NC(=S)NC(=O)c2ccc3ccccc3c2)cc1	?	?	.	/	.	.
O=C(CC1=CCCCC1)NC1CCc2n[nH]c(=O)n2CC1 (stereo unspecified)	/	.	/	/	/	/
Cc1cccc(CSc2nc3c(c(-c4cccs4)c2C#N)CN(C)CC3)c1	?	.	.	?	.	.
CCOc1ccc(/C=C2\SC(=S)N(CCC(=O)Nc3cccc(C(=O)O)c3)C2=O)cc1	35µM	?	.	79µM	?	50µM
Cc1cc(C(=O)C(C)Sc2cccc[n+]2[O-])c(C)n1-c1ccc(Cl)cc1 (stereo unspecified)	.	.	.	40µM	.	.
O=C(Nc1ccccc1)c1nnc(C(=O)N2CCC(CC(=O)N3CCCCCC3)CC2)s1	/	.	/	/	/	/
Cc1nnc(C)c2c(C)n(-c3ccc(Br)cc3)c(C)c12	/	/	.	.	/	.
O=[N+]([O-])c1ccc(N/N=C2\CC3CC=CC23)cc1 (stereo unspecified)	?	?	.	45µM	.	?
COc1cc(OC)cc(C(=O)NNc2nc3cc4c(cc3s2)OCO4)c1	?	.	79µM	?	.	?
Cc1sc(-c2nc(-c3cccc(Cl)c3)no2)cc1S(=O)(=O)N1CCC2(CC1)OCCO2	/	.	/	/	/	/
NC(=O)COC(=O)c1cc(-c2ccco2)nc2ccccc12	.	28µM	.	16µM	.	.
CCc1nnc(NS(=O)(=O)c2ccc(NC(=O)c3ccc(S(=O)(=O)N(CC)CC)cc3)cc2)s1	.	.	.	.	.	.
COc1cc(NC(=S)NC(C)(C)C)c(OC)cc1Cl	?	?	.	?	.	.
Cc1n[nH]c(=O)c2c(NC(=O)COC(=O)/C=C/c3cccc(C(F)(F)F)c3)oc(C)c12	.	.	/	10µM	.	.
COc1ccccc1NC(=O)c1ccc(-n2cccn2)cc1	/	.	/	/	/	/
CCN(CC)C(=O)c1ccc(CN2C(=O)NC3(CCS(=O)(=O)CC3)C2=O)cc1	/	.	/	/	/	/
SMILES	JMJD2A Tudor inh	12-LOX inh	Sfp PPTase inh	G9a block	HP1b binding inh	BAZ2B inh
C#CCOCCOCCOCCNc1nc(N2CCN(C(=O)CCCCCCCCCCNC(=O)[C@@H](CCC(=O)O)n3cc(CCCCCN)nn3)CC2)nc(N2CCN(C(=O)CCCCCCCCCCNC(=O)[C@H](CO)n3cc(CCCSC)nn3)CC2)n1	44.7µM	/	/	.[2.33 µM]	.	?
O=S(=O)(c1ccccc1)c1nc(-c2ccc(F)cc2)oc1NCc1ccccc1	.	.	/	.	.	.
CC(C)(C)Cc1nnc(NC(=O)c2ccc3c(c2)OCO3)s1	.	.	.	8.9µM	?	.
CN1CCN(C(=O)c2ccc(NS(=O)(=O)c3cccc([N+](=O)[O-])c3)cc2)CC1	.	.	/	44.7µM	.	.
O=C1/C(=C\c2ccco2)SC(=S)N1c1ccc(O)cc1	?	?	15.8µM	39.8µM	.	35.5µM
O=C(O)c1cncc(Br)c1	.	?	.	?	.	.
CC1CN(C(=O)COC(=O)CSc2ccc(C(N)=O)cc2[N+](=O)[O-])CC(C)O1 (stereo unspecified)	.	.	/	.	.	.
CC(C)c1ccc2c(c1)CC[C@@H]1[C@@](C)(CN)CCC[C@]21C	/	/	.	/	/	/
C=CCNC(=O)N1CCOC(CN(CC(C)C)C(=O)c2ccccc2)C1 (stereo unspecified)	/	.	/	/	/	/
COc1ccc(/C=N/c2c(-c3ccco3)nc3ccccn23)cc1OC	.	?	.	70.8µM	.	?
CN1C(=O)CC(C(=O)O)C12CCN(C(=O)NCCc1ccccc1F)CC2 (stereo unspecified)	/	.	/	/	/	/
COc1ccc(OCC(O)CN2CCN(CC(O)COc3ccc(OC)cc3)CC2)cc1 (stereo unspecified)	.	.	.	.	.	.
Cc1ccc(Cl)c(OCCCCN2CCC(C)CC2)c1	.	.	/	/	.	/
Cc1ccccc1OCC(=O)Nc1ccc(N2CCOCC2)cc1N1CCOCC1	.	.	/	10µM	.	.
CCS(=O)(=O)c1ccc2c(c1)N(S(=O)(=O)c1ccc(OC)cc1)CC(C(=O)O)O2 (stereo unspecified)	.	?	.	.	.	.
CN(C)c1ccc(/C=C/C=C2/SC(=S)N(c3ccccc3)C2=O)cc1	5.62µM	?	.	?	.	?
O=C1S/C(=C\c2ccccn2)C(=O)N1Cc1ccccc1F	.	?	.	18µM	.	.
CCC(CC)N1CCCC(c2nc(-c3cccnc3)no2)CCNC(=O)CC1 (stereo unspecified)	/	.	/	/	/	/
O=C(N/N=C/c1cccs1)C(c1ccccc1)c1ccccc1	/	.	/	/	/	/
COc1ccc(NC(=O)c2c(NC(=O)c3ccc(Br)cc3)sc3c2CCCC3)cc1	.	.	/	?	.	.
CC(=O)NC1C(=O)N(CCN2CCOCC2)c2ccc(Cl)cc21 (stereo unspecified)	13µM	40µM	?	32µM	?	8.9µM
O=C(Nc1ccccc1N1CCOCC1)c1ccc([N+](=O)[O-])o1	.	.	.	.	.	.
O=C(CNC(=O)c1ccncc1)N/N=C/c1ccccn1	?	.	56.2µM	.	.	79.4µM
CCn1ccc2cc(C(=O)N3CCC(=O)N(CC4CC4)C(C(C)C)C3)ccc21 (stereo unspecified)	/	.	/	/	/	/
O=c1oc2ccccc2cc1-c1nc2c(s1)CCc1ccccc1-2	.	?	7.9µM	.	.	.
SMILES	JMJD2A Tudor inh	12-LOX inh	Sfp PPTase inh	G9a block	HP1b binding inh	BAZ2B inh
Cc1cc(C)nc(SCNC(=O)c2ccc(F)cc2)n1	.	.	50µM	?	.	.
CC(C)C1C(C#N)=C(N)SC(N)=C1C#N	.	.	?	14.1µM	.	.
CCCn1c(-c2ccc(F)cc2)n[nH]c1=S	5.6µM	?	.	22µM	.	.
CCc1nnc(NC(=O)c2ccc(NC(=O)C(C)C)cc2)s1	.	?	.	56µM	.	.
O=C1CSC(=S)N1Cc1cccnc1	?	.	.	?	?	39.8µM
C=CCNc1nc(=S)[nH]c2cc(OC)c(OC)cc12	?	.	.	25µM	.	.
S=C(NCCCc1ccccc1)NC1CCCCC1	.	45µM	.	.	.	?
